Where “and” joins values, the source holds several entries; their conditions need not be identical. Equal entries are not always repeated. Inconclusive results are not listed. Some structures have more than one record in an assay (separate samples or runs), and their calls can disagree. Calls of active or inactive are those of the source. Unless noted, the call rests on the fitted dose curve; in most records, active means well fitted curve in the direction sought with a large enough effect in the repeat runs; inconclusive means weak or mixed curves; inactive means no such curve, though single readings can be large; an effect the other way counts as inactive or inconclusive.

The text below walks through data of PubChem BioAssay (Tox21).

The nature of test [1]: qHTS assay to identify small molecule antagonists of the retinoid acid receptor (RAR) signaling pathway - cell viability counter screen (AID 1159551). Further: nearly all actives have a fitted effect of over 35% in size. Further: potency means the concentration at half of the fitted maximal effect. The method in brief: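 Viability of C3RL4 cells is quantified from ATP by luminescence after 6 h treatment at 37 C with compounds and 1 uM retinol.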
Background: Quantitative high-throughput screening tests each substance at several concentrations.

The nature of test [2]: qHTS assay to identify small molecule antagonists of the retinoic acid receptor (RAR) signaling pathway (AID 1159552; further: nearly all actives have a fitted effect of over 50% in size; further: potency means the concentration at half of the fitted maximal effect). The method in brief:
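Overnight-plated C3RL4 reporter cells get compound, then retinol to 1 uM final; plates sit 6 hr at 37 C, 5% CO2. A luciferase reagent is added and light output recorded after 30 min at room temperature.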

Test [3] is described as follows: qHTS assay to identify small molecule agonists of the retinoic acid receptor (RAR) signaling pathway (AID 1159553). Further: potency means the concentration at half of the fitted maximal effect. The method in brief:
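Compounds dissolved in DMSO were pinned onto C3RL4 cells seeded the previous day, and plates were held 6 hr at 37 C. RARE-driven luciferase output was then read by luminescence.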

The nature of test [4]: qHTS assay to identify small molecule antagonists of the estrogen related receptor (ERR) signaling pathway from Tox21 library - cell viability counter screen (AID 1224834). Further: nearly all actives have a fitted effect of over 30% in size. Further: potency means the concentration at half of the fitted maximal effect. The method in brief:
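In this quantitative HTS format, ERR cells receive compounds in DMSO and are incubated for 17.5 h at 37 C. Live-cell protease activity is then detected with CellTiter-Fluor.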

Test [5] has as its target Luciferin 4-monooxygenase (Photinus pyralis) (UniProt P08659). Put plainly: qHTS assay to identify small molecule inhibitors of firefly luciferase (AID 1224835). Further: nearly all actives have a fitted effect of over 25% in size. Further: potency means the concentration at half of the fitted maximal effect. The method in brief:
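Quantitative HTS format; KM concentrations of both substrates. Purified P. pyralis FLuc activity quantified from luminescence images.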

Test [6] can be described thus: qHTS assay to identify small molecule antagonists of the estrogen related receptor (ERR) signaling pathway (AID 1224819;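 further: luminescence from an ERR-driven luciferase reporter measured with One-Glo reagent; series mostly up to about 46 µM; nearly all actives have a fitted effect of over 50% in size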). The method in brief:
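ERR reporter cells were plated at 2,000 cells/well and left 6 h at 37 C/5% CO2 before pin-tool transfer of compounds in DMSO. After 18 h at 37 C, One-Glo was added and luminescence was read 30 min later at room temperature.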

The nature of test [7]: qHTS assay to identify small molecule agonists of the estrogen related receptor (ERR) signaling pathway (AID 1224820). The method in brief: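 An ERR cell line provided by NTP was seeded at 2,000 cells per well and allowed to settle for 6 h before compounds in DMSO were added. After 18 h at 37 C, luciferase activity was measured by One-Glo luminescence.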
Test [8] relates to estrogen-related receptor alpha (ERRalpha) with PGC-1alpha coactivator, human. The test can be described thus: qHTS assay to identify small molecule antagonists of the estrogen related receptor signaling pathway with the pleiotropic PPARgamma coactivator (PGC) (AID 1224821; calls by dose curve;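 further: series mostly up to about 46 µM; lower luminescence signal means antagonism of PGC/ERR signalling; nearly all actives have a fitted effect of over 50% in size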). The method in brief:
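A PGC/ERR cell line supplied by NTP is seeded, allowed 6 h at 37 C, and treated with test compounds in DMSO for 18 h. Signal is then measured as luciferase luminescence using One-Glo.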

Test [9] is described as follows: qHTS assay to identify small molecule antagonists of the estrogen related receptor signaling pathway with the pleiotropic PPARgamma coactivator (PGC) cell viability counter screen (AID 1224822;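 further: series mostly up to about 46 µM; viability read after 17.5 h compound exposure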). The method in brief:
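Viable cell signal (CellTiter-Fluor, 30 min, 37 C/5% CO2) was measured in PGC/ERR cells after a 17.5 h compound incubation.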

Test [10] can be described thus: qHTS assay to identify small molecule agonists of the estrogen related receptor signaling pathway with the pleiotropic PPARgamma coactivator (PGC) (AID 1224823). The method in brief:
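Compounds dissolved in DMSO are added by pin tool to PGC/ERR cells that have settled for 6 h, and incubation continues 18 h at 37 C. Reporter output is measured as One-Glo luminescence.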

Chain of Luciferin 4-monooxygenase (Photinus pyralis) (P08659 whole entry, looked up): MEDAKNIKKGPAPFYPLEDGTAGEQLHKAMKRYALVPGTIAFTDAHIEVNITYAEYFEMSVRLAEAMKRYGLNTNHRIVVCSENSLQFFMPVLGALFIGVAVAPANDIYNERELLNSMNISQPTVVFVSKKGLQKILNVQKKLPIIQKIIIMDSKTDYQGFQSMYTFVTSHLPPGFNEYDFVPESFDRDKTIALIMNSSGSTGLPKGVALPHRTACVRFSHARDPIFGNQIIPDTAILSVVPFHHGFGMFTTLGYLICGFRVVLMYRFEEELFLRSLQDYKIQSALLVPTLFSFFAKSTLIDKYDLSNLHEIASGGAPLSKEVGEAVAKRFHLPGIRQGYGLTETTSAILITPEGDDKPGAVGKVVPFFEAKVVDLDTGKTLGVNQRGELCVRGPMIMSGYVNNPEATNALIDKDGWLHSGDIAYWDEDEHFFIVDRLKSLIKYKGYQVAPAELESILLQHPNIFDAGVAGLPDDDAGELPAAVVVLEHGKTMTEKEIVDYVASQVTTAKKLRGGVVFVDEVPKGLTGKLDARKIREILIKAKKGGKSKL

In the case of `CC(C)CCOCc1ccccc1`, the Potency result in test [1], in [2], in test [3], in test [4] and in test [5] was “inactive” throughout.
Consider `Nc1ccc2cc3ccccc3cc2c1`, for which the Potency result in [1], in test [2] and in test [4] was “inactive” each time. For the same molecule, the Potency in test [3] was 5.54 µM (active) and 34.4 µM (active); in test [5], 20.4 µM (active) and 17.8 µM (active).
As to `CCC(C)(Oc1ccc(C2(c3ccc(OC(C)(CC)C(=O)O)cc3)CCCCC2)cc1)C(=O)O` (stereo not given), the Potency result in test [1], in [2], in test [3], in test [4] and in test [5] was “inactive” in each case.
On to `COC(=O)/C=C/c1ccccc1`, for which the Potency entry in test [1], in [2], in test [3] and in test [4] was “inactive” in each case.
In the case of `N[C@@H]1CONC1=O`, the Potency result in [1], in test [2], in test [3], in test [6], in test [8] and in test [9] was “inactive” in each case. In addition, the Potency entry in [4] and in [5] was “inactive” in each case. The result in [7] and in test [10] was inactive.
`CC1COc2c(N3CCN(C)CC3)c(F)cc3c(=O)c(C(=O)O)cn1c23` (stereo not given): the Potency entry in test [1], in test [2], in [3], in test [9], in test [4] and in test [5] was “inactive” each time.
Consider `O=C(O)c1cn(-c2ccc(F)cc2)c2cc(N3CCNCC3)c(F)cc2c1=O`, for which the Potency result in test [1], in test [2], in test [3], in test [4] and in test [5] was “inactive” each time.
As for `COc1nc(C)nc(Cl)c1NC1=NCCN1`, the Potency entry in [1], in [2], in test [9], in test [4] and in test [5] was “inactive” throughout.
For `Nc1nc(=S)c2[nH]cnc2[nH]1`, the Potency result in test [1], in test [3] and in test [5] was “inactive” in each case. Also, the Potency entry is “inactive and 24.3 µM (active)” in test [2]; 11.9 µM (active) and 4.33 µM (active) in test [4].
`O=c1n(CC2CO2)c(=O)n(CC2CO2)c(=O)n1CC1CO1` (stereo not given): the Potency entry in test [1], in test [2], in [3] and in [5] was “inactive” throughout. Besides, the Potency in test [4] is 60.8 µM (active).
As to `CO[Si](OC)(OC)c1ccccc1`, the Potency result in test [1], in test [2], in [3], in test [4] and in test [5] was “inactive” in each case.
Turning to `NCCO`, the Potency entry in test [1], in test [2], in [9], in test [4] and in test [5] was “inactive” each time.
Take `OCC(CO)N[C@H]1C[C@](O)(CO)[C@@H](O)[C@H](O)[C@H]1O`: the Potency result in test [1], in test [2], in test [3], in test [4] and in test [5] was “inactive” each time.
For `CC(C)(C)c1ccccc1`, the Potency entry in test [1], in test [2], in test [3], in test [4] and in [5] was “inactive” each time.
For the molecule `Nc1nc2ccccc2[nH]1`, the Potency entry in test [1], in test [2], in [3], in test [4] and in test [5] was “inactive” each time.
With `CCN(CC)C(=O)Nc1ccc(OCC(O)CNC(C)(C)C)c(C(C)=O)c1` (stereo not given), the Potency result in test [1], in test [2], in test [3], in test [4] and in [5] was “inactive” throughout.
As for `c1ccc2c(c1)CCCC2C1=NCCN1` (stereo not given), the Potency result in test [1], in test [2], in [9], in test [4] and in test [5] was “inactive” each time.
As for `C=CS(=O)(=O)O`, the Potency result in test [1], in test [2], in [3], in [4] and in test [5] was “inactive” in each case.
Take `CCCCN(CCO)CCCC`: the Potency result in test [1], in test [2], in test [3], in [4] and in [5] was “inactive” each time.
`O=C(OCc1ccccc1)c1ccc(O)cc1`: the Potency result in test [1], in [2] and in [4] was “inactive” throughout. Also, the Potency in [3] was 6.86 µM (active) and 11.9 µM (active); in test [5], 31.7 µM (active) and 15.5 µM (active).
As for `COc1ccc(COC(C)=O)cc1`, the Potency entry in test [1], in test [2], in test [3], in [4] and in test [5] was “inactive” throughout.
Take `CC1=CC(=O)c2ccccc2C1=O`: the Potency in [1] is 27.3 µM (active); in [2] it was 30.6 µM (active); in [4], 61.1 µM (active) and inactive. Further, the Potency result in test [3] and in test [5] was “inactive” in each case.
For the molecule `Cc1ccc(S(=O)(=O)Oc2ccc(N=Nc3ccc(-c4ccc(N=Nc5c(O)ccc6cc(S(=O)(=O)O)cc(S(=O)(=O)O)c56)c(C)c4)cc3C)cc2)cc1`, the Potency in test [1] is 24.4 µM (active) and 20 µM (active); in test [4], 19.4 µM (active) and 17.8 µM (active); in test [5], 63.5 µM (active) and 23.2 µM (active). The Potency result in test [2] and in test [3] was “inactive” each time.
As for `CCn1cc(C(=O)O)c(=O)c2cc(F)c(N3CCNC(C)C3)c(F)c21` (stereo not given), the Potency result in [1], in [2], in [6], in test [8], in [9] and in test [4] was “inactive” each time. For the same molecule, the Potency result in test [5] is “inactive”. The call in test [7] and in [10] was inactive.
For the molecule `CC(C)C(=O)c1c(C(C)C)nn2ccccc12`, the Potency entry in test [1], in test [2], in [6], in [8], in test [9] and in [4] was “inactive” throughout. Further, the Potency result in test [5] is “inactive”. In addition, the result in test [7] and in test [10] was inactive.
Regarding `c1ccc2cc3c(ccc4ccccc43)cc2c1`, the Potency result in [1], in [2] and in test [4] was “inactive” in each case. Further, the Potency is 2.74 µM (active) and 3.86 µM (active) in test [3]; 5.66 µM (active) and 8.94 µM (active) in test [5].
For `C1COC(NC(C2CC2)C2CC2)=N1`, the Potency entry in test [1], in test [2], in test [6], in test [8], in test [9] and in test [4] was “inactive” throughout. For the same molecule, the Potency entry in [5] is “inactive”. Further, in test [10], the molecule was classed as inactive.
For the molecule `O=C(O)CCc1ccccc1`, the Potency entry in test [1], in test [2], in test [3], in [4] and in test [5] was “inactive” throughout.
Consider `C[N+]1([O-])CCOCC1`, for which the Potency entry in [1], in test [2], in test [3], in test [4] and in [5] was “inactive” each time.
Turning to `CC(C)(C)NCC(O)COc1ccccc1OCC1CCCO1` (stereo not given), the Potency entry in test [1], in test [2], in test [3], in [4] and in test [5] was “inactive” throughout.
In the case of `COc1ccc(Cc2cnc(N)nc2N)cc1OC`, the Potency result in test [1], in test [2], in [3], in [4] and in test [5] was “inactive” each time.
On to `NC(N)=NC(=O)Cc1c(Cl)cccc1Cl`, for which the Potency entry in test [1], in test [2], in test [6], in [8], in test [9] and in test [4] was “inactive” each time. In test [5], the Potency entry is “inactive”. Besides, the call in [7] and in test [10] was inactive.
For `CC(=O)OCCOCCOCCOC(C)=O`, the Potency result in test [1], in test [2], in [3], in [4] and in test [5] was “inactive” each time.
